Screening results from PubChem BioAssay.
VLA-4 inh = inhibition in a human VLA-4 binding assay. P13612. VLA-4 expressing cells, ligand binding flow cytometry. inhibition, % (about 7 µM as worked out from the volumes in the protocol). actives 0.2% (n = 330,000). AID 2557; in the data active = inhibition above about 50%
Target sequence (P13612 whole entry, looked up): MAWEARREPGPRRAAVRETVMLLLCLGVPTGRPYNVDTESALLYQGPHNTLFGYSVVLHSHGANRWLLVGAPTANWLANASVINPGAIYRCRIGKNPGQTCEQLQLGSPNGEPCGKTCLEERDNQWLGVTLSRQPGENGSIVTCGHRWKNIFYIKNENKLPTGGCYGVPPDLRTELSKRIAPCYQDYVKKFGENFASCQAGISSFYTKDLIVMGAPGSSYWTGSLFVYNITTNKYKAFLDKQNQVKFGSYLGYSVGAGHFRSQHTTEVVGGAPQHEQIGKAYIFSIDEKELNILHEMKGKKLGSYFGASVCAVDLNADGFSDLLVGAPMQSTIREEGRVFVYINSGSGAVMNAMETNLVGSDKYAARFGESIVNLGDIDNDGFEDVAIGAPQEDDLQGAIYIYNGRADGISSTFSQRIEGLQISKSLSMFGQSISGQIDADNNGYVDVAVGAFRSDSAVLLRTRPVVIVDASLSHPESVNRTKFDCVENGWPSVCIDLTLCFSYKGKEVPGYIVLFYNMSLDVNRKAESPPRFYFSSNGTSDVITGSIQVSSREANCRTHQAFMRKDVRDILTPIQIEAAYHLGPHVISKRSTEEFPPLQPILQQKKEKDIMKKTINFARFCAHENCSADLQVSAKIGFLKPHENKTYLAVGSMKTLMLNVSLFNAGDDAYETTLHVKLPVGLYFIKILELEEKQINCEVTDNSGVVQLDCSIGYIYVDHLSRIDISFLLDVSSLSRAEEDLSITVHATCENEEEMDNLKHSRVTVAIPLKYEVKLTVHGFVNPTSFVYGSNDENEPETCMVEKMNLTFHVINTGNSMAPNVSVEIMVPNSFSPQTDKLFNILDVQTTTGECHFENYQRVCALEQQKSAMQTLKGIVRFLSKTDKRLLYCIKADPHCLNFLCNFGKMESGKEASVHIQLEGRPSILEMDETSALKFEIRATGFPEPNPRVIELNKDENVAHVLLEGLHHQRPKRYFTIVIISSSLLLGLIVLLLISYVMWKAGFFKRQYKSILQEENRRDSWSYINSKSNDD
APOBEC3G inh = blocks human APOBEC3G single-stranded DNA deamination | recombinant A3G, ssDNA deamination FAM/TAMRA fluorescence | AID 493012 | inhibition, % at 20 µM | actives 0.28% (n = 330,000) | Q9HC16;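 active = inhibition of at least 40% at 20 µM, with no more than 30% in the related APOBEC3A deaminase screen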;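 also: plate controls were DMSO wells with A3G for no effect and wells lacking A3G enzyme for full effect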
CendR NRP1 mod = modulators of CendR peptide binding to human neuropilin-1. O14786. FAM-RPARPAR peptide binding to NRP-1, fluorescence polarization. inhibition, % at 25 µM. AID 602438. actives 0.85% (n = 360,000);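 active = inhibition or corrected inhibition above about 18%, plus a signal ratio from 0.5 to 1.5, limit read from the data, passing the limit was not always enough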
beta cell repl = MIN6 beta-cell proliferation induction; MIN6 cells proliferation, ATPlite luminescence, 48 h; cells starved in 0.2% serum; 100% = growth in 10% serum; proliferation, % at 10 µM; actives 0.29% (n = 330,000); AID 2380;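 active = compounds whose signal lies at least 3.5 SD above the mean of all wells on their plate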;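 also: 0% = DMSO-treated cells in low-serum medium and 100% = 10% serum control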
APOBEC3A inh = human APOBEC3A DNA deaminase inhibition; P31941; recombinant A3A, FAM/TAMRA ssDNA deamination fluorescence; inhibition, % at 20 µM; actives 0.41% (n = 330,000); AID 493011;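 active = at least 40% inhibition at 20 µM here, with at most 30% in a related deaminase screen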;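 also: plate controls were A3A with DMSO for no effect and wells lacking A3A enzyme for full effect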
APOBEC3G confirm = confirmation of human APOBEC3G DNA deaminase inhibitors | shares compounds with APOBEC3G inh | recombinant A3G ssDNA deaminase, UDG/FAM-TAMRA fluorescence | inhibition, % at 20 µM | actives 72% (n = 890) | AID 493152;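 active = inhibition reaching a set limit in any replicate at 20 µM, the limit being 80% of the first screen's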
UDG A3G counter = inhibits E. coli UDG, flagging false APOBEC3G inhibitors; UDG counterscreen, FAM/TAMRA oligo fluorescence; shares compounds with APOBEC3G inh; inhibition, % at 20 µM; 710 tested, under 10 active;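 active = compounds giving 40% or more inhibition at 20 µM in any one of the three replicates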;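 also: plate controls were DMSO wells with UDG and oligo for no effect and DMSO wells lacking both for full effect; inhibitors lower the FAM signal released by uracil excision and alkaline cleavage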
* hit, by the source's call. Hits are enriched below; roughly 1.8% of the tested compounds scored in any of these assays.

Results for COc1ccccc1N1CCN(/N=C/c2ccccc2C(=O)O)CC1 ?
VLA-4 inh: 5; APOBEC3G inh: -2; CendR NRP1 mod: -3; beta cell repl: 5; APOBEC3A inh: -3

Results for O=[N+]([O-])c1ccc(Cl)c(/C=N/n2c(-c3cccnc3)n[nH]c2=S)c1 ?
VLA-4 inh: -7; APOBEC3G inh: 48*; beta cell repl: -2; APOBEC3A inh: 4; APOBEC3G confirm: 25

How did Cc1[nH]c(=O)[nH]c(=S)c1C(=O)Nc1ccc(Cl)c(Cl)c1 do in these assays?
VLA-4 inh: 0; APOBEC3G inh: 60*; CendR NRP1 mod: 1; beta cell repl: -3; APOBEC3A inh: -1; APOBEC3G confirm: 74*; UDG A3G counter: -6

How did O=c1[nH]c(-c2ccncc2)nc2ccccc12 do in these assays?
VLA-4 inh: 11; APOBEC3G inh: 58*; CendR NRP1 mod: 18; beta cell repl: -3; APOBEC3A inh: 9; APOBEC3G confirm: 56*; UDG A3G counter: -2

What do the screens show for `Cc1ccc(-c2n[nH]c(=S)n2C)cc1Cl`?
VLA-4 inh: -1; APOBEC3G inh: 50*; CendR NRP1 mod: -4; beta cell repl: -3; APOBEC3A inh: -14; APOBEC3G confirm: 61*; UDG A3G counter: -3

How did c1ccc(-c2nn3c(Cn4nnc5ccccc54)nnc3s2)cc1 do in these assays?
VLA-4 inh: -15; APOBEC3G inh: 46*; CendR NRP1 mod: 1; beta cell repl: -1; APOBEC3A inh: 1; APOBEC3G confirm: 41*; UDG A3G counter: -4

Results for CCn1c(-c2ccc(C)cc2)n[nH]c1=S ?
VLA-4 inh: 7; APOBEC3G inh: 51*; CendR NRP1 mod: 3; beta cell repl: -1; APOBEC3A inh: 2; APOBEC3G confirm: 29

Results for COc1ccc(-n2ccc(-c3nn(-c4cccc(C(F)(F)F)c4)ccc3=O)n2)cc1 ?
VLA-4 inh: 7; APOBEC3G inh: -4; CendR NRP1 mod: 6; beta cell repl: -1; APOBEC3A inh: -1

What do the screens show for `CCN(CC)C(=O)CSc1nc2cc(S(=O)(=O)N3CCOCC3)ccc2n1CC`?
VLA-4 inh: 10; APOBEC3G inh: -10; CendR NRP1 mod: 15; beta cell repl: 5; APOBEC3A inh: -4

How did CCc1ccc2c(c1)Sc1ccccc1CC2N1CCN(C)CC1 (centres undefined) do in these assays?
VLA-4 inh: 18; APOBEC3G inh: -5; CendR NRP1 mod: 12; beta cell repl: -4; APOBEC3A inh: -2

How did Cc1c(Cl)c([N+](=O)[O-])nn1CC(=O)NCC(C)C do in these assays?
VLA-4 inh: -5; APOBEC3G inh: 48*; CendR NRP1 mod: 4; beta cell repl: -1; APOBEC3A inh: -1; APOBEC3G confirm: -7; UDG A3G counter: -1

What do the screens show for `Cc1ccccc1C(=O)NNC(=S)NC(=O)COc1ccccc1`?
VLA-4 inh: 1; APOBEC3G inh: 44*; CendR NRP1 mod: 3; beta cell repl: -3; APOBEC3A inh: -8; APOBEC3G confirm: 64*; UDG A3G counter: -2

What do the screens show for `COc1ccc(/C=C/c2noc(-c3ccccc3O)n2)cc1`?
VLA-4 inh: -4; APOBEC3G inh: -3; CendR NRP1 mod: 2; beta cell repl: -3; APOBEC3A inh: 1

What do the screens show for `C=C(C)C(=O)Nc1cccc(C2=NOC3(C2)C[C@@H](C(N)=O)N(C(=O)c2ccc(OC)cc2)C3)c1` (some centres undefined)?
VLA-4 inh: 4; APOBEC3G inh: 81*; CendR NRP1 mod: -87; beta cell repl: 1; APOBEC3A inh: 24; APOBEC3G confirm: 100*

How did CN1CCN(C(=O)c2cc3c(=O)n4ccccc4nc3s2)CC1 do in these assays?
VLA-4 inh: -8; APOBEC3G inh: 0; CendR NRP1 mod: 16; beta cell repl: 2; APOBEC3A inh: 6

Results for O=C(Nc1nnc(-c2ccco2)s1)C1CCCCC1 ?
VLA-4 inh: -7; APOBEC3G inh: 56*; CendR NRP1 mod: -27; beta cell repl: 1; APOBEC3A inh: -2; APOBEC3G confirm: -3; UDG A3G counter: 1

Results for Cc1ccc(OC(=O)c2sc(Cl)nc2C)cc1C ?
VLA-4 inh: -3; APOBEC3G inh: 54*; CendR NRP1 mod: 20; beta cell repl: 0; APOBEC3A inh: 0; APOBEC3G confirm: -1; UDG A3G counter: -1

Results for Cc1c(C(=O)/C=C/N(C)C)nnn1-c1ccc(Cl)c(Cl)c1 ?
VLA-4 inh: 3; APOBEC3G inh: -1; CendR NRP1 mod: 0; beta cell repl: -1; APOBEC3A inh: 0

What do the screens show for `C[C@H](CO)N1C[C@H](C)[C@@H](CN(C)S(=O)(=O)c2cn(C)cn2)OCc2cnnn2CCCC1=O`?
CendR NRP1 mod: -10

How did CCC12C(=Nc3c(Cl)cccc31)C[C@@H]1CCN3C(=O)CCC[C@H]2[C@H]13 (some centres undefined) do in these assays?
CendR NRP1 mod: 2

What do the screens show for `COc1ccc2sc(-c3ccccc3OC)c(-c3ccc(OC)c(F)c3)c2c1`?
VLA-4 inh: 15; APOBEC3G inh: -6; CendR NRP1 mod: 5; beta cell repl: -6; APOBEC3A inh: -1

What do the screens show for `CCC(=O)OCC(=O)[C@@]1(OC(=O)CC)[C@@H](C)C[C@H]2[C@@H]3CCC4=CC(=O)C=C[C@]4(C)[C@@]3(Cl)[C@@H](O)C[C@@]21C`?
VLA-4 inh: 9; APOBEC3G inh: -4; CendR NRP1 mod: 2; beta cell repl: -4; APOBEC3A inh: 5

What do the screens show for `O=C(NNC(=O)c1cncc(Br)c1)c1ccncc1`?
VLA-4 inh: -2; APOBEC3G inh: -4; CendR NRP1 mod: -7; beta cell repl: -2; APOBEC3A inh: 2

How did Cc1ccc(NC2=C(Cl)C(=O)c3ccccc3C2=O)cc1 do in these assays?
VLA-4 inh: 21; CendR NRP1 mod: 12

How did COc1ccccc1/C=N/NC(=O)c1cccc(NC(=O)c2ccccc2Cl)c1 do in these assays?
VLA-4 inh: 0; APOBEC3G inh: -6; CendR NRP1 mod: 12; beta cell repl: 0; APOBEC3A inh: -3

What do the screens show for `O=C1NN=C(CSc2n[nH]c(=S)s2)CS1`?
VLA-4 inh: 3; APOBEC3G inh: 67*; CendR NRP1 mod: 12; beta cell repl: 1; APOBEC3A inh: 1; APOBEC3G confirm: 67*; UDG A3G counter: 2

How did CC1CCc2c(sc(NC(=O)c3nc4ncccn4n3)c2C#N)C1 (centres undefined) do in these assays?
VLA-4 inh: 7; APOBEC3G inh: 54*; CendR NRP1 mod: -3; beta cell repl: -3; APOBEC3A inh: 3; APOBEC3G confirm: 40*; UDG A3G counter: -2
